# Screening data (PubChem)
# T cruzi growth-1: T. cruzi intracellular proliferation inhibitors, primary screen, cell-based, beta-gal Tulahuen parasites, NIH3T3 host, luminescence; AID 624255, 2012; inhibition, % at 8.34 µM; T. cruzi beta-gal in NIH3T3, GalScreen luminescence, 90 h; 77,000 tested, 5.9% active;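 active means mean inhibition above about 93%, with at least 55% of replicates each passing it, limit read from the data, passing the limit was not always enough; inconclusive means only one of those two conditions holds; inactive means neither condition holds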
# Pf Dd2 inh: P. falciparum Dd2 growth inhibitors, primary screen, SYBR Green fluorescence, single dose replicates; 94,000 tested, 2.3% active; activity change, % at 10 µM; 72 h; active compounds read low; in the data active means activity change below about -80%; inconclusive means no clear call, values can overlap the other calls
# C diff HTS: C. difficile growth inhibitors, primary screen, HTS. 86,000 tested, 0.25% active. growth activity, negative = inhibition, % at 16 µg/mL (by protocol). Clostridium difficile clinical isolate growth, OD600, 24 h; active compounds read low. AID 1259249, 2017;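 active means mean growth activity at or below -80% and every replicate also at or below -80%; inconclusive means mean at or below -80% but some replicate above -80%; inactive means mean growth activity above -80%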;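 further: 0% = DMSO wells and -100% = levofloxacin 16 µg/mL wells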
# T cruzi growth-2: T. cruzi intracellular proliferation inhibitors, confirmation, cell-based, NIH3T3 host, beta-gal parasite, luminescence, cherry-pick; shares compounds with T cruzi growth-1; T. cruzi beta-gal in NIH3T3, GalScreen luminescence, 90 h; inhibition, % at 8.35 µM; 5,600 tested, 72% active;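 active means mean replicate inhibition above about 95% and at least 55% of replicates individually reaching it, limit read from the data; inconclusive means only one of the two criteria is met; inactive means neither criterion is met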
# T cruzi growth-3: inhibitors of intracellular T. cruzi replication, confirmation, NIH3T3 host cells, beta-gal parasites, cherry-pick, set 2 | shares compounds with T cruzi growth-1 | T. cruzi beta-gal in NIH3T3, GalScreen luminescence, 90 h | inhibition, % at 2.09 µM | 5,600 tested, 21% active;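 active means mean inhibition above about 95%, with at least 55% of replicates also reaching it, limit read from the data; inconclusive means meets just one of the two conditions; inactive means meets neither condition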;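 further: plate controls were neutral control median for no effect and positive control median for full effect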
# NIH3T3 tox: cytotoxicity in mouse NIH/3T3 fibroblasts, confirmation, cytotoxicity control for T. cruzi proliferation inhibitor project, cell-based, cherry-pick, single point; AID 651742, 2012; 5,600 tested, 14% active; shares compounds with T cruzi growth-1; NIH/3T3 viability, CellTiter-Glo ATP luminescence, 90 h; cytotoxicity (signal decrease), % at 8.35 µM;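 active means mean signal decrease across replicates above about 35% based on untreated-well scatter, with enough replicates individually passing, limit read from the data; inconclusive means no rule stated though some were filed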;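 further: 0% = median of neutral control wells and 100% = median of positive control wells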
# NIH3T3 tox 2: NIH/3T3 fibroblast cytotoxicity, confirmation, cytotoxicity control, cell-based, cherry-pick, single point, set 2; NIH/3T3 viability, CellTiter-Glo ATP luminescence, 90 h; inhibition, % at 24.9 µM; shares compounds with T cruzi growth-1; 5,600 tested, 56% active;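 active means mean loss of cell viability signal at or above a set limit, and enough replicates individually reaching it; inconclusive means meets only the mean limit or only the replicate share; inactive means meets neither condition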;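 further: 0% = median of neutral control wells and 100% = median of positive control wells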
# The depositor's hits bear a star; ? = inconclusive; nt = no result shown. Hits are enriched below; roughly 6.8% of the tested compounds scored in any of these assays.
SMILES,T cruzi growth-1,Pf Dd2 inh,C diff HTS,T cruzi growth-2,T cruzi growth-3,NIH3T3 tox,NIH3T3 tox 2
O=C(NC1CCCC1)N1CCCCN2[C@H](C1)[C@H](c1ccc(-c3ccccc3)cc1)[C@@H]2CO,80,0,2,nt,nt,nt,nt
COCC(=O)NC[C@@H]1[C@H](c2ccc(C3=CCCC3)cc2)[C@H](CO)N1C(C)=O,116*,-8,-2,96*,1,3,-9
COc1ccccc1C#Cc1ccc([C@H]2[C@H](C#N)N(C(=O)C3CCCC3)[C@H]2CO)cc1,nt,-65,-15,nt,nt,nt,nt
C[C@@H]1CN([C@@H](C)CO)C(=O)c2cccc(NC(=O)CCCCCC(=O)Nc3ccccc3N)c2O[C@H]1CN(C)S(C)(=O)=O,nt,17,0,nt,nt,nt,nt
CC(C)CC#Cc1cnc2c(c1)C(=O)N([C@H](C)CO)C[C@H](C)[C@@H](CN(C)Cc1ccccc1F)O2,103*,-29,-5,111*,79,8,103*
OC[C@H]1[C@H](c2ccc(-c3ccc(F)cc3)cc2)[C@@H]2CN(CCC(F)(F)F)CCCCN12,45,-65,36,nt,nt,nt,nt
CC(C)NC(=O)N(C)C[C@@H]1Oc2cc(-c3cccnc3)ccc2S(=O)(=O)N([C@H](C)CO)C[C@@H]1C,9,8,2,nt,nt,nt,nt
Cc1cccc(S(=O)(=O)N2CC[C@@H]3[C@@H](CO)Nc4ccc(-c5ccccc5F)cc4[C@@H]32)c1,1,17,1,nt,nt,nt,nt
Cc1ccc(S(=O)(=O)N(C)C[C@H]2Oc3ccc(NC(=O)CCCCCC(=O)Nc4ccccc4N)cc3CC(=O)N([C@H](C)CO)C[C@H]2C)cc1,47,-67,-3,nt,nt,nt,nt
C[C@@H]1CCCCO[C@@H](CN(C)S(=O)(=O)c2cn(C)cn2)[C@@H](C)CN([C@@H](C)CO)C(=O)c2cc(NS(C)(=O)=O)ccc2O1,102*,39,-1,78,-11,-20,-31
Cc1ccccc1S(=O)(=O)N1[C@@H](C#N)[C@H](c2ccc(C#CC3CCCC3)cc2)[C@@H]1CO,nt,-55,-4,nt,nt,nt,nt
N#Cc1cccc(-c2ccc([C@H]3[C@H]4CN(C(=O)Nc5ccccc5)CCCCN4[C@H]3CO)cc2)c1,57,13,9,nt,nt,nt,nt
COc1ccccc1-c1ccc2c(c1)O[C@H](CN(C)S(=O)(=O)c1ccccc1)[C@@H](C)CN([C@@H](C)CO)S2(=O)=O,93*,-56,7,95*,20,36*,47*
O=C(NC1CCCC1)N1CCCCN2[C@H](CO)[C@H](c3ccc(-c4cncnc4)cc3)[C@@H]2C1,102*,-10,-1,20,0,11,10
CCC(=O)N1[C@H](CN(CC)C(=O)c2ccc(F)cc2)[C@@H](c2ccccc2)[C@@H]1CO,4,-2,5,nt,nt,nt,nt
O=C(O)C[C@@H]1CC[C@H](NC(=O)Nc2cc(F)ccc2F)[C@H](CO)O1,nt,2,1,nt,nt,nt,nt
COc1ccc(S(=O)(=O)Nc2ccc3c(c2)C(=O)N([C@@H](C)CO)C[C@H](C)[C@H](CN(C)S(=O)(=O)c2ccc(OC)cc2)OCCCC[C@H](C)O3)cc1,101*,-65,-3,111*,17,0,-10
COc1ccc(S(=O)(=O)Nc2ccc3c(c2)C(=O)N([C@H](C)CO)C[C@@H](C)[C@@H](CN(C)S(=O)(=O)c2ccc(Cl)cc2)OCCCC[C@H](C)O3)cc1,99*,-72,-3,102*,?,-32,1
COc1ccc(CN(C)C[C@H]2Oc3ccc(NS(=O)(=O)c4ccc(C)cc4)cc3CC(=O)N([C@H](C)CO)C[C@@H]2C)cc1,nt,-8,-4,nt,nt,nt,nt
O=S(=O)(c1ccccc1)N1CCCCN2[C@H](CO)[C@H](c3ccc(C#CC4CCCC4)cc3)[C@@H]2C1,73,-7,0,nt,nt,nt,nt
CNC[C@H]1Oc2ccc(NC(=O)CCC(F)(F)F)cc2CC(=O)N([C@H](C)CO)C[C@@H]1C,30,0,1,nt,nt,nt,nt
Cc1ccc(S(=O)(=O)N(C)C[C@H]2Oc3c(cccc3N(C)C)C(=O)N([C@H](C)CO)C[C@H]2C)cc1,-21,13,0,nt,nt,nt,nt
O=C(C[C@H]1C[C@H]2c3cc(NC(=O)NC4CCCCC4)ccc3O[C@H]2[C@@H](CO)O1)NCc1ccccc1,97*,0,nt,59,10,13,8
CCCC#Cc1ccc([C@@H]2[C@H]3CN(C(=O)c4ccc5c(c4)OCO5)CCCCN3[C@H]2CO)cc1,94,-34,7,nt,nt,nt,nt
C[C@H](CO)N1C[C@H](C)[C@@H](CN(C)S(=O)(=O)c2cccc(F)c2)Oc2ncc(C#CC3CCCC3)cc2C1=O,119*,-72,1,104*,88,6,98*
SMILES,T cruzi growth-1,Pf Dd2 inh,C diff HTS,T cruzi growth-2,T cruzi growth-3,NIH3T3 tox,NIH3T3 tox 2
C[C@H]1CN([C@@H](C)CO)C(=O)c2cc(-c3cccnc3)cnc2O[C@@H]1CN(C)C(=O)Nc1ccc(C(F)(F)F)cc1,35,18,-8,nt,nt,nt,nt
C[C@H]1CCCCO[C@H](CN(C)C(=O)c2ccccc2)[C@@H](C)CN([C@@H](C)CO)C(=O)c2cc(NC(=O)NC3CCCCC3)ccc2O1,-30,-57,-4,nt,nt,nt,nt
C[C@H](CO)N1C[C@H](C)[C@H](CN(C)C(=O)Nc2ccc(C(F)(F)F)cc2)Oc2ncc(-c3ccc(C#N)cc3)cc2C1=O,nt,3,18,nt,nt,nt,nt
CO[C@@H]1CN(C)C(=O)c2cc(NC(=O)Nc3ccc(Cl)cc3)ccc2OC[C@@H](C)NC[C@@H]1C,-25,-1,-2,nt,nt,nt,nt
O=C(Nc1cccc(F)c1)N1CCCCN2[C@@H](CO)[C@H](c3ccc(C#CC4CC4)cc3)[C@@H]2C1,?,-19,49,93,102*,105*,106*
O=C(C[C@H]1C[C@H]2c3cc(NC(=O)c4cccnc4)ccc3O[C@H]2[C@@H](CO)O1)NC1CCCC1,nt,48,-5,nt,nt,nt,nt
C[C@H](CO)N1C[C@H](C)[C@@H](CN(C)S(=O)(=O)c2cn(C)cn2)OCc2ccccc2-c2ccccc2C1=O,64,25,6,nt,nt,nt,nt
